The results in this text go back to ChEMBL document CHEMBL1157539, “Thousands of chemical starting points for antimalarial lead identification” (Nature, 2010).

The subject of the assay is HepG2. As to the kind of experiment: GSK_TCMDC: Percent inhibition of human HepG2 cell line. Test compounds present at 10uM. The format is functional.
As usually defined, the Inhibition is the percentage by which the read-out fell short of the control. Low readings indicate little suppression, high ones strong suppression. In the case of `C=CCOC(=O)N1CCC(CNCc2cccc(-c3ccc(-c4nc5cccc(C)c5[nH]4)cc3)c2)C1.O=C(O)C(F)(F)F` (stereo not given), the Inhibition is on record as 24%.

For the compound `COCCNCc1cccc(-c2ccc3c(Nc4ccc(Oc5cccnc5)cc4)ccnc3c2)c1`, the Inhibition is on record as 58%.

For the compound `CC(CN(C)C)C(=O)Nc1cccc(-c2ccc(-c3nc4ccccc4[nH]3)cc2)c1` (stereo not given), the Inhibition came to 1%.

Turning to `Cc1[nH]c(C)c(-c2ccc(OCCCCSc3ccncc3)cc2)c(=O)c1Br`, the Inhibition amounted to 0%.

`CC(C)N1CCN(C(=O)c2ccc(CN(C)CCCN3CCN(c4cccc(Cl)c4Cl)CC3)s2)CC1.Cl` yielded an Inhibition of 74%.

The compound `COc1ccc(Nc2nc(C)cc(NCc3ccc(-c4c(C)noc4C)cc3)n2)cc1` had an Inhibition of 48%.

`Cc1cc(Nc2cc(Cl)cc(Cl)c2)nc(N)n1`: the Inhibition came to 0%.

As for `O=C(Nc1cc2cc(-c3ccc(CN4CCCCC4)cc3)ccc2n2cnnc12)NC1CCCC1`, the Inhibition is given as 78%.

Compound `CCc1ccc(NC(=O)c2ccc(CN3CCCN(Cc4cccc(O)c4)CC3)cc2)cc1.O=C(O)C(F)(F)F` registered an Inhibition of 51%.

Regarding `Clc1cc2c(Nc3ccc(Oc4ccccc4)cc3)ccnc2cc1-c1ccc(CNCCN2CCOCC2)o1`, the Inhibition worked out at 0%.

`Brc1ccc(Nc2nc(NCC3CCCO3)c3ccccc3n2)cc1` (stereo not given) showed an Inhibition of 13%.

Compound `Cc1cc(C)cc(CC(=O)N2CCC(n3c(C)nc4ccc(C)cc43)CC2)c1` had an Inhibition of 52%.

`Br.CC1(C)NC(N)=NC(=N)N1OCCCOc1ccccc1N` came in with an Inhibition of 70%.

Compound `COc1cc2c(cc1OCCN1CCC(N)CC1)N(C(=O)/C=C/c1ccccc1Cl)CC2.Cl` had an Inhibition of 19%.

With `CCOc1cc(C(=O)Nc2ccc3nc(N(CC)CC)cc(C)c3c2)cc(OCC)c1OCC`, the Inhibition is recorded as 16%.

In turn, `CCCNCc1ccc(-c2ccc(CN(CCOC)C(=O)c3cnc(C)cn3)cc2)nc1.O=C(O)C(F)(F)F` showed an Inhibition of 0%.

`COc1ccc2ncc(F)c([C@@H](O)CN3CCC(NCc4cc5c(cn4)OCS5)CC3)c2c1.Cl` yielded an Inhibition of 16%.

Take `Cc1cccc2nc(-c3cccc(-c4ccc(NC(=O)c5cnn6cccnc56)cc4)c3)[nH]c12`: the Inhibition came out at 99%.

In the case of `COC(=O)Cc1ccc(N)c2ccccc12.Cl`, the Inhibition was 2%.

The compound `CCCCC(CC)CN1C(=O)C(c2ccccc2)(c2ccccc2)N=C1N.O=CO` (stereo not given) showed an Inhibition of 32%.

Compound `CCCOc1cccc(C(=O)N[C@@H](Cc2ccccc2)[C@H](O)CNCc2cccc(OC)c2)c1` returned an Inhibition of 14%.

`CCC(C)NS(=O)(=O)c1ccc2nc(Nc3ccc(C)cc3)n(C3CCCCC3)c2c1` (stereo not given) displayed an Inhibition of 0%.

Take `CCNc1cc(C(=O)N[C@@H](Cc2ccccc2)[C@H](O)CNCc2cccc(-c3cncnc3)c2)cc(N2CCCC2=O)c1.O=C(O)C(F)(F)F`: the Inhibition came to 5%.

Take `O=C(O)C(F)(F)F.O=S(=O)(NC1CCN(c2ccnc3cc(Cl)ccc23)C1)c1ccc(C(F)(F)F)cc1` (stereo not given): the Inhibition worked out at 20%.

`O=[N+]([O-])c1cccc(-c2ccc(C=NNc3cc(N4CCCC4)nc(N4CCCC4)n3)o2)c1` displayed an Inhibition of 0%.

In turn, `O=c1c(Br)c(C(F)(F)F)[nH]c2ccc(Oc3ccccc3)cc12` gave an Inhibition of 6%.

Compound `O=C(O)C(F)(F)F.O=c1ccc2ccc(F)c3c2n1CC3CN1CCC(NCc2cccc(-c3cccs3)c2)CC1` (stereo not given) had an Inhibition of 17%.

The compound `COc1ccccc1NC(=O)Nc1cccc(-c2ccc(-c3nc4cccc(C)c4[nH]3)s2)c1` returned an Inhibition of 19%.

On to `Br.CC1(C)NC(N)=NC(=N)N1OCCCOc1cccc(Cl)c1`, for which the Inhibition is 65%.

Compound `COC(=O)c1cccc(OCCNC2CCN(C[C@H](O)c3ccnc4ccc(OC)cc34)CC2)c1.O=C(O)C(=O)O` showed an Inhibition of 0%.

In the case of `CC(C)c1ccc(NS(=O)(=O)c2cccc(C(=O)NC3CCN(CC4CCCCC4)CC3)c2)cc1.O=C(O)C(F)(F)F`, the Inhibition was 71%.

With `Br.N=C(N)Nc1nc(-c2cccc(NC(=O)C(F)(F)F)c2)cs1`, the Inhibition stood at 0%.

Compound `CN(C)c1ccc(C(c2ccc(N(C)C)cc2)c2cc([N+](=O)[O-])ccc2Cl)cc1` gave an Inhibition of 0%.

Consider `CN(C)C1CCN(Cc2ccc(N3CCN(Cc4cccc5[nH]ccc45)CC3)nc2)CC1`, for which the Inhibition stood at 11%.

As for `COc1ccc(S(=O)(=O)Nc2cc(Br)cc3c2OCCC3)cc1N1CCN(C(=O)C(Cl)(Cl)Cl)CC1`, the Inhibition came out at 4%.

Regarding `O=C(Cc1cn(-c2ccccc2)nc1-c1ccc(Cl)cc1)Nc1nccs1`, the Inhibition stood at 9%.

In turn, `N#Cc1ccc(/C=C/C(=O)NCCCCCN2CCCN(C(=O)Nc3ccc(Cl)c(C(F)(F)F)c3)CC2)cc1` had an Inhibition of 28%.

In the case of `CN(Cc1ccc(C#N)cc1)C1CCN(c2cc(NC(=O)c3ccc(F)cc3)ccn2)CC1.O=C(O)C(F)(F)F`, the Inhibition stood at 24%.

The compound `O=C(CCc1c[nH]cn1)Nc1ccc(-c2ccc(-c3nc4ccccc4[nH]3)cc2)cc1` registered an Inhibition of 46%.

The compound `COc1ccc2ccccc2c1CON1C(=N)N=C(N)NC1(C)C.Cl` showed an Inhibition of 25%.
